This is a sample that favours compounds with a hit; in the whole collection about 11% have one here.
Pf growth 48h – P. falciparum growth inhibition at 48 hours (one generation); P. falciparum luciferase growth in erythrocytes, 48 h; Potency, µM (top dose mostly 28.7 µM), inactives show at the highest dose activity change, negative = inhibition, usual class: inhibitors; hit rate 5.9% among 310,000; AID 504832; also: % is scaled to controls: 0 for no effect and ±100 for the full control effect
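Compounds are pin-transferred into medium, infected erythrocytes (2% hematocrit, 0.1% parasitemia final) are added, and plates sit one parasite generation at 37 C in 5% CO2. Detection reagent is then added and luminescence measured.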
Vaccinia mCherry – vaccinia inhibition (mCherry reporter) | Vaccinia virus mCherry reporter infection, fluorescence | Potency, µM (highest dose often 36.5 µM), for the others: at the highest dose activity change, negative = inhibition, most hits filed as inhibitors | hit rate 0.63% among 310,000 | AID 720579; calls by dose curve; tested in A549 cells; also: % is scaled to controls: 0 for no effect and ±100 for the full control effect; nearly all actives have a fitted effect of over 35% in size
VACV Venus inh – vaccinia inhibition (Venus reporter); hit rate 0.46% among 330,000; Vaccinia virus Venus reporter expression, fluorescence; Potency, µM (series often up to 36.5 µM), for the others: top-dose activity change, negative = inhibition, most hits filed as inhibitors; AID 720580; calls by dose curve; tested in A549 cells; also: % is scaled to controls: 0 for no effect and ±100 for the full control effect; nearly all actives have a fitted effect of over 30% in size
HCV inh – blocks hepatitis C virus. Huh7.5.1 HCVcc-Cre infection, luciferase reporter, 44 h. Potency, µM (titrated, usually from 41.8 µM), without a hit: at the top dose activity change, negative = inhibition, most hits filed as inhibitors. hit rate 3.4% among 340,000. AID 651820; also: % is scaled to controls: 0 for no effect and ±100 for the full control effect
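Cells seeded at 1,000/well and cultured 4 h, then compounds added followed by HCVcc-Cre virus (~0.5 moi). After 44 h further culture, luciferase substrate was added, plates held 15 min at room temperature, and luminescence read for 15 sec.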
NS1 function inh – inhibitors of influenza NS1 protein function. Potency, µM (highest dose often 46.1 µM), inactives show at the highest dose activity, positive = more growth. hit rate 0.4% among 270,000. AID 2326; calls by dose curve; also: actives are rising curves; nearly all actives have a fitted effect of over 50% in size
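S. cerevisiae expressing influenza A NS1, grown in glucose, washed, then diluted 1:100 into pH 6.0 -URA galactose medium with 23 nl compound. Growth recovery read as OD600; NS1-free strain serves as control.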
Pf growth 96h – P. falciparum growth inhibition at 96 hours; P. falciparum luciferase reporter growth, 96 h; AID 504834; hit rate 6.9% among 320,000; Potency, µM (doses to about 28.7 µM), without a hit: at the highest dose activity change, negative = inhibition, usual class: inhibitors; also: % is scaled to controls: 0 for no effect and ±100 for the full control effect
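Two parasite generations (96 h, 37 C, 5% CO2) of compound exposure in infected erythrocytes (0.05% parasitemia, 2% hematocrit). Luciferase-reporter P. falciparum; decreased luminescence indicates inhibited growth, aimed at apicoplast-acting delayed death.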
* hit, by the source's call; i = inactive; ? = inconclusive; . = no result shown; [ ] = remark or other dose. Unless noted, calls follow the shape of the dose curve; as a rule, active = well fitted inhibition curve with a large enough effect; inconclusive = small, poorly fitted or top-dose-only effect, or another doubt; inactive = no such curve, though single readings can be large or run the other way. Potency is read from the fitted curve at half-maximal effect.

SMILES	Pf growth 48h	Vaccinia mCherry	VACV Venus inh	HCV inh	NS1 function inh	Pf growth 96h
COc1ccc(-c2cc(C(F)(F)F)c3c(n2)sc2c(O)cc(=O)[nH]c23)c(OC)c1	?	-25%	37%	-5%	22%	?
Cc1ccc(S(=O)(=O)N2CCC(C(=O)NCC3CCCCC3)CC2)cc1	-30%	-4%	-16%	?	2%	?
O=C(c1ccc(COc2ccccc2)o1)N1CCN(S(=O)(=O)c2ccccc2Cl)CC1	13µM*	.	.	?	.	?
COc1ccc(C(=O)Nc2ccc(Br)cc2F)cc1S(=O)(=O)N1CCCC1	?	-3%	-5%	?	.	10µM*
CC1(C)CC(NC(=O)c2ccc3c(c2)OCO3)CC(C)(C)N1	6%	.	-20%	12%	-3%	34%
O=C(Cc1cccc2ccccc12)N/N=C/c1ccc(F)cc1	?	i	-11%	7%	-1%	?
COc1cccc(NC(=O)Cn2c3ccccc3c3nc4n(c(=O)c32)CCCS4)c1	?	.	.	4%	2%	-18%
Cc1c(NC(=O)C(C)OC(=O)c2ccc([N+](=O)[O-])s2)c(=O)n(-c2ccccc2)n1C (configuration not stated)	?	.	.	-18%	.	13µM*
CC(=O)c1ccc(NC(=O)CSCC(=O)Nc2ccc3ccccc3c2)cc1	7%	.	-18%	7%	5%	.
O=C1C2C3C=CC(CO)(O3)C2C(=O)N1c1ccccc1-c1ccccc1 (configuration not stated)	?	-22%	-26%	-27%	-73%	5.9µM*
COC(=O)c1sccc1NC(=O)c1cc(-c2cc(C)ccc2C)nc2ccccc12	?	i	-10%	-21%	6%	?
Cc1nccc(-c2cccc(NC(=O)Nc3ccc(Cl)cc3)c2)n1	?	-16%	-16%	?	3%	?
Cc1ccc2[nH]c3nc(N/N=C/c4cccc(O)c4)nnc3c2c1	111%	-12%	-3%	5%	12%	?
CSCc1ccc(C(=O)Nc2ccc(C(N)=O)cc2)cc1	67%	.	.	8%	-1%	101%
COc1cccc(Nc2cc(C)c3ccccc3n2)c1	6%	?	-15%	?	-11%	?
COc1ccc(CCNC(=O)c2ccc3c(c2)N(Cc2ccc(Cl)cc2)CCS3)c(OC)c1	.	-23%	-17%	.	.	.
O=C(N/C(=C\c1ccc(Cl)cc1)C(=O)N1CCCCC1)c1ccco1	2%	-19%	2%	12%	-33%	0%
CCOc1ccc(-c2c(=O)n(OCc3ccc([N+](=O)[O-])cc3)c3ccccc3[n+]2[O-])cc1	40%	.	.	10%	29%	12µM*
COc1ccc(S(=O)(=O)N2CCN(CC(=O)Nc3cc(C(F)(F)F)ccc3Cl)CC2)cc1	4.7µM*	.	-15%	0%	3%	17%
Cc1nn(C)cc1C1C(C#N)=C(N)N(c2ccc(F)c([N+](=O)[O-])c2)C2=C1C(=O)CCC2 (configuration not stated)	?	10µM*	?	13%	12%	9.3µM*
CCCc1nc2ccccc2c(C(=O)OCC(=O)Nc2cccc(S(=O)(=O)N3CCOCC3)c2)c1CC	?	.	.	8.9µM*	30%	7.4µM*
COC(=O)c1ccc(CSc2nc3ccc(S(N)(=O)=O)cc3[nH]2)cc1	22%	-7%	-5%	-28%	7%	26%
COc1ccc(CN2CCNC(=O)C2CC(=O)N(C)Cc2nccs2)cc1OC (configuration not stated)	-8%	-13%	-8%	3%	-4%	9.3µM*
CCOc1ccccc1N(CC(=O)NCC1CCCO1)C(=O)CNS(=O)(=O)c1ccccc1 (configuration not stated)	-10%	-8%	-8%	-10%	-1%	15µM*
CCOc1ccc(S(=O)(=O)n2nc(C)c(S(=O)(=O)N3CCCCCC3)c2C)cc1	.	3%	-6%	.	.	.
SMILES	Pf growth 48h	Vaccinia mCherry	VACV Venus inh	HCV inh	NS1 function inh	Pf growth 96h
Cc1cc(C(=O)CSc2n[nH]c(N)n2)c(C)n1-c1ccc(F)cc1	54%	.	.	-28%	15%	?
COc1ccc(NC(=O)CSc2nc(=O)n(CCN3CCOCC3)c3c2CCC3)cc1	-16%	-19%	-6%	?	.	-7%
Cc1ccc(-c2nc(NC(=O)CSc3cc(C)c4ccccc4n3)ns2)cc1	30%	?	-29%	6%[8.37 µM]	4%	15µM*
COC(=O)c1ccccc1NC(=O)CN(C)Cc1ccccc1	-19%	i	-14%	?	.	-8%
Cc1c(C(=O)NCc2cccnc2)sc2nc(-c3ccc(F)cc3)cn12	0%	?	?	11µM*	-54%	?
CC(C)OC(=S)N/C(=N\S(=O)(=O)c1ccccc1)c1ccccc1	47%	.	.	15%	13%	47%

Source: PubChem (National Center for Advancing Translational Sciences (NCATS))
